Sampled rows, rich in hits. Any-hit rate of the full collection: about 2.4%.
Nrf2 inh – Nrf2 pathway inhibition. A549 ARE-Fluc reporter, luciferase luminescence, 18-24 h. Potency, µM (top dose mostly 46 µM), most hits filed as inhibitors. 360,000 tested, 2.1% active. AID 504444; also: nearly all actives have a fitted effect of over 60% in size
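Nrf2 function is reported as luminescence of an ARE-controlled luciferase in A549 cells. Compounds were tested at several concentrations, and a CellTiter-Fluor read on the same wells flagged cytotoxicity.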
A549 viability – kills or reduces viability of A549 cells in Nrf2 counter-screen; A549 ARE-Fluc cells, CellTiter-Fluor viability, 18-24 h; Potency, µM (titrated, usually from 46 µM), usual class: inhibitors; 390,000 tested, 0.16% active; AID 504648
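A549 ARE_Fluc cells in 5% FBS OPTI-MEM were exposed to compounds in concentration-response for 18-24 h at 37 deg C. Viability was read by CellTiter-Fluor fluorescence (Ex 405/Em 525) after 30 min, before the luciferase read.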
Epigenetic derep – epigenetic control regulation, reporter derepression; murine LDR cells, GFP reporter derepression, 30 h; Potency, µM (doses to about 53.9 µM), most hits filed as activators; 280,000 tested, 0.2% active; also: nearly all actives have a fitted effect of over 60% in size
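Murine LDR cells carrying a silenced, genomically integrated CMV-driven GFP reporter were exposed to compound for 30 hours at 37 C. After PBS washes, GFP-positive cells (20–120 um objects) were counted by laser-scanning microplate cytometry.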
PINK1 modulator – changes PINK1 expression; PINK1 immunofluorescence, high-content cytometry, 24 h; Potency, µM (top dose mostly 76.6 µM), hits mostly activators; 410,000 tested, 0.2% active; active = well fitted activation curve with a large enough effect; inconclusive = small, poorly fitted or top-dose-only effect; cell line not stated here; also: nearly all actives have a fitted effect of over 65% in size
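Compound titrations (5 concentrations, 24 h) on a stable cell line; DMSO and CCCP controls. Endpoint: fixed-cell PINK1 immunofluorescence with mitochondrial, cell and nuclear markers, scanned by microplate cytometer.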
Nrf2 activator – activators of Nrf2 (ARE) signaling; AREc32 ARE-luciferase reporter (MCF7-derived line), luminescence, 24 h; Potency, µM (titrated, usually from 46.1 µM), hits mostly activators; 410,000 tested, 0.31% active; also: nearly all actives have a fitted effect of over 65% in size
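ARE-driven firefly luciferase activity in AREc32 cells measured after a 24 hr compound exposure at 37 deg C, using Steady-Glo reagent and a 30 min room-temperature hold.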
Each line names hits and unclear results; the compound was inactive in the other large screens. Unless noted, calls follow the shape of the dose curve; as a rule, active = well fitted curve in the direction sought with a large enough effect; inconclusive = small, poorly fitted or top-dose-only effect, or another doubt; inactive = no such curve, though single readings can be large; an effect the other way counts as inactive or inconclusive.

N#CC(c1cccc(Cl)c1)c1ccc2c(C(F)(F)F)cc(C(F)(F)F)nc2n1 (configuration not stated)	A549 viability 6.5µM, PINK1 modulator inconclusive (no result: Nrf2 inh)
CCCCN(C(=O)CSc1nnc(-c2ccc(Cl)cc2)o1)c1c(N)n(CC(C)C)c(=O)[nH]c1=O	Nrf2 inh 18µM, A549 viability inconclusive (no result: Epigenetic derep)
Cc1ccc(N(C(=O)Cc2c[nH]c3ccccc23)C(C(=O)NC2CCCCC2)c2ccco2)cc1 (configuration not stated)	Nrf2 inh 18.4µM, A549 viability inconclusive
CC(=O)C1=C(C)OC(N)=C(C#N)C1c1cc([N+](=O)[O-])ccc1Cl (configuration not stated)	Nrf2 activator 13µM
COc1ccc(NC(=O)C2CC(=O)N(Cc3ccc(C)cc3)C2)cc1S(=O)(=O)N1CCCCC1 (configuration not stated)	Nrf2 inh inconclusive
O=C(Nc1ccccn1)c1ccc(Cl)c([N+](=O)[O-])c1	Nrf2 inh inconclusive, Nrf2 activator 10µM
Cc1ccc(Cl)cc1NC1=C/C(=N\S(=O)(=O)c2cccs2)c2ccccc2C1=O	Nrf2 inh 16µM, A549 viability inconclusive
Cc1cc([N+](=O)[O-])ccc1NCc1cccc2ccccc12	Nrf2 inh 15µM, A549 viability inconclusive (no result: Epigenetic derep, PINK1 modulator)
O=C1C=CC(=O)c2c(O)c(Cl)c(Cl)c(O)c21	none (no result: Nrf2 inh, A549 viability, Nrf2 activator)
O=C(Nc1ccccn1)Nc1ccccc1[N+](=O)[O-]	Nrf2 activator 4µM (no result: Epigenetic derep)
N#CCSc1nccc(-c2cc(Cl)sc2Cl)n1	Nrf2 activator 7.94µM
COCC(C)n1c(SCc2ccc(OC)c(F)c2)nc2ccccc2c1=O (configuration not stated)	Nrf2 inh 23.1µM
COC(=O)CSc1nc(N)c(C#N)c(-c2ccco2)c1C#N	Epigenetic derep inconclusive, Nrf2 activator 14.1µM (no result: Nrf2 inh)
COc1ccc(C(=O)N2CCOc3ccc(CN4CCN(c5ccccn5)CC4)cc3C2)o1	none (no result: Nrf2 inh, A549 viability, Epigenetic derep, Nrf2 activator)
COc1ccc2nc(Sc3c([N+](=O)[O-])nc(C)n3Cc3ccccc3)[nH]c2c1	Nrf2 inh 13µM, A549 viability inconclusive, Nrf2 activator inconclusive
Cc1ccc(NC(=O)c2nnn(Cc3cccc(C(F)(F)F)c3)c2N)c(C)c1	none
CCCOc1ccc2c(=O)c(-c3cc(C(=O)OC)oc3C)c(C)oc2c1	Nrf2 inh 16µM
Cc1ccc[n+](Cc2ccc([N+](=O)[O-])cc2)c1	Nrf2 inh inconclusive
CCOC(=O)c1sc2nc(C)nc(NCc3ccc(Cl)cc3)c2c1C	Nrf2 inh 18.4µM, PINK1 modulator inconclusive (no result: Epigenetic derep)
CC(=O)NC(Cc1c[nH]c2ccccc12)C(=O)Nc1ccc2c(c1)OCO2 (configuration not stated)	none (no result: Nrf2 inh)
CCOC(=O)c1c(CSc2nc(C)cc(C)c2C#N)n(C)c2cc(Br)c(OC(C)=O)cc12	none
Cc1cccc(C(=O)NCc2nc(-c3cccc(NC(=O)c4ccoc4C)c3)oc2C)n1	none (no result: Nrf2 inh, A549 viability, Epigenetic derep, Nrf2 activator)
COC(=O)C1CCCCN1Cc1ccc2c(c1)CN(Cc1cnn(-c3ccccc3)c1)CCO2 (configuration not stated)	none (no result: Nrf2 inh, A549 viability, Epigenetic derep, Nrf2 activator)
Cc1ccc(NC(=O)Cn2cc(C(F)(F)F)cc(Cl)c2=O)cc1S(=O)(=O)N1CCCCC1	Nrf2 inh 23.1µM (no result: Epigenetic derep)
Cc1ccccc1C1(CC(=O)N2CCCCC2c2cccnc2)CC(=O)N(C2CCCC2)C1=O (configuration not stated)	none (no result: Nrf2 inh, A549 viability, Epigenetic derep, Nrf2 activator)
O=C(Nc1c2c(nn1-c1ccc(Cl)cc1)CS(=O)(=O)C2)c1ccc2c(c1)OCO2	none
Cc1cc2c(s1)c1cnn(Cc3cccc4cccnc34)c(=O)c1n2C	none (no result: Epigenetic derep, PINK1 modulator, Nrf2 activator)
CCNc1ncc2nc(-c3ccc(Cl)cc3)c(=O)n(-c3ccccc3)c2n1	PINK1 modulator 12.6µM (no result: Nrf2 inh, A549 viability, Epigenetic derep, Nrf2 activator)
Cc1ccc(-c2nc(CN(C)Cc3cccc4cnccc34)c(C)o2)s1	Nrf2 inh 23µM
COc1ccc2nc(N3C(=O)/C(=C/c4ccc(Cl)cc4)NC3=S)sc2c1	Epigenetic derep inconclusive, PINK1 modulator 22µM
COc1ccccc1C(=O)Oc1cc(N)n(S(=O)(=O)c2ccc(C)cc2)n1	Nrf2 inh inconclusive
O=[N+]([O-])c1nn(-c2ccccc2)n(O)c1=NC1CCN(Cc2ccccc2)CC1	A549 viability 18µM
CN(C)C(CNC(=O)c1cc(-c2ccco2)nc2ccccc12)c1ccccc1 (configuration not stated)	Nrf2 inh inconclusive, Nrf2 activator 12.6µM (no result: Epigenetic derep)
CS(=O)(=O)c1nc(S(=O)(=O)c2ccc(Cl)cc2)c(N2CCC(O)CC2)s1	Nrf2 inh inconclusive, Nrf2 activator inconclusive (no result: Epigenetic derep)
COc1ccc(-c2nc(CN3CCN(c4ccccc4OC)CC3)c(C)o2)cc1	Nrf2 inh 18µM, A549 viability inconclusive
COc1ccnc(CSC(N)=Nc2ccccc2C(F)(F)F)c1	none
CCCCOc1ccc(OC(=O)c2sc3ncn(Cc4cccc(F)c4)c(=O)c3c2C)cc1	none (no result: Nrf2 inh)
CCNC(=S)N(CCc1c(C)[nH]c2ccc(C)cc12)Cc1cc(OC)c(OC)c(OC)c1	Nrf2 inh 18µM
O=C(NCC1(N2CCOCC2)CCCC1)c1cnn(-c2nccc(-c3ccco3)n2)c1C1CC1	none (no result: Nrf2 inh, A549 viability, Epigenetic derep, Nrf2 activator)
COc1ccc(C(=O)N2CCCC(c3nc(SCc4ccccn4)ncc3C)C2)cc1F (configuration not stated)	none (no result: Nrf2 inh, A549 viability, Epigenetic derep, Nrf2 activator)
CCCCCCCCCCCCCCCC[n+]1ccc(C(N)=O)cc1	Nrf2 inh inconclusive, PINK1 modulator inconclusive
CC(C)c1ccc(C2c3c(-c4ccccc4O)n[nH]c3C(=O)N2Cc2ccncc2)cc1 (configuration not stated)	Nrf2 inh inconclusive
CC(=O)N1CC=C2C(C#N)=C(N)C(C#N)(C#N)C(CCc3ccccc3)C2C1 (configuration not stated)	Nrf2 activator inconclusive
CC1CN(Cc2cccn2-c2cccnc2)Cc2cc(Cl)ccc2O1 (configuration not stated)	none (no result: Nrf2 inh, A549 viability, Epigenetic derep, Nrf2 activator)
COc1cccc(CN2CCC3(CCC(CNC(=O)c4ccco4)O3)CC2)c1OC (configuration not stated)	none (no result: Nrf2 inh, A549 viability, Epigenetic derep, Nrf2 activator)
O=S(=O)(c1ccc2c(c1)OCCO2)N1CCN(S(=O)(=O)c2cc(F)c(Br)cc2F)CC1	none (no result: Epigenetic derep, PINK1 modulator, Nrf2 activator)
CC(=O)c1ccc(NS(=O)(=O)c2ccc(C(C)(C)C)cc2)cc1	Nrf2 inh 8.2µM
CCCCC(OC(=O)CNC(=O)c1ccccc1)C(=O)Nc1cc(C(F)(F)F)ccc1Cl (configuration not stated)	Nrf2 inh inconclusive (no result: Epigenetic derep, PINK1 modulator, Nrf2 activator)
Cc1cccc(N(C(=O)c2snc(C(N)=O)c2N)C(C(=O)NCc2ccccc2)c2ccncc2)c1 (configuration not stated)	Nrf2 inh 23µM (no result: Epigenetic derep)
CCOC(=O)N1CCN(C(=O)c2oc3ccc(S(=O)(=O)N4CCCCC4)cc3c2C)CC1	Nrf2 inh inconclusive, PINK1 modulator inconclusive
COc1ccc(-c2ccc(C(=O)NCC3Cc4cccc(-c5nc(C)cnc5C)c4O3)o2)cc1 (configuration not stated)	none (no result: Nrf2 inh, A549 viability, Epigenetic derep, Nrf2 activator)
O=C1NC(=S)S/C1=C\c1cccc([N+](=O)[O-])c1	Nrf2 inh 18µM, A549 viability inconclusive, PINK1 modulator inconclusive (no result: Epigenetic derep)
CC(C)(C)c1ccc(C(=O)CCCSC2=C(C#N)C(c3ccco3)C3=C(CCCC3=O)N2)cc1 (configuration not stated)	Nrf2 inh 20.6µM, A549 viability 20.6µM
Cc1cc(NC(=O)COC(=O)c2cc([N+](=O)[O-])ccc2N2CCOCC2)ccc1Br	Nrf2 inh 18µM, A549 viability inconclusive (no result: Epigenetic derep)
CCOc1ccc(-c2csc(/C(C#N)=C\c3ccc(O)c([N+](=O)[O-])c3)n2)cc1	Nrf2 inh inconclusive, A549 viability 16µM, PINK1 modulator inconclusive
Cc1cc2nc(SCCOC(=O)Nc3cccc(Cl)c3)nc(C)c2cc1C	Nrf2 inh inconclusive
CCc1nc2cc(C(=O)N(C)CC3COCCO3)cc(NC(=O)c3ccccc3OC)c2n1C (configuration not stated)	none (no result: Nrf2 inh, A549 viability, Epigenetic derep, Nrf2 activator)
Nc1cc(OC(=O)c2ccc(F)cc2)nn1S(=O)(=O)c1ccc(F)cc1	Nrf2 inh inconclusive (no result: Epigenetic derep)
CN(C(=O)Cc1c[nH]c2ccccc12)C(C(=O)Nc1ccc2c(c1)OCO2)c1ccccc1 (configuration not stated)	Nrf2 inh 23µM, A549 viability inconclusive

From PubChem BioAssay
